Results as given in PubChem BioAssay AID463193 (University of Pittsburgh Molecular Library Screening Center, 2010).
In all, about 190,000 compounds went through this assay and about 1,900 (1%) were called active. This is one part of a sample in which actives are shown more often than they occur.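 The calls were made as follows: active = percentage of spot-positive cells more than 3 SD above its plate mean, without a fluorescence outlier flag or 80% toxicity; inconclusive = no clear call, values can overlap the other calls; inactive = the rest.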

Assay: GFP-LC3 puncta formation changes – imaging, high-content, MEF GFP-LC3, primary screen (AID 463193);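 as to % cells with GFP-LC3 spots: spot-positive cell cutoff set from DMSO-treated cells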;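 as to toxicity: cell loss after 18 h compound exposure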
Settings: autophagy, at 10 µM; % cells with GFP-LC3 spots: stronger effect = higher value; toxicity: measured here: cell loss, nuclei count

**Q.** For `O=C(O)CCN(Cc1ccccc1)S(=O)(=O)c1c(Cl)cccc1Cl`, which % cells with GFP-LC3 spots is on record?
**A.** 1% (inactive)

**Q.** What about the toxicity of the same compound?
**A.** 7.07%

**Q.** With `COc1ccc(C2c3c(C)nn(-c4ccccc4)c3NC(=O)N2c2ccccc2)cc1` (stereo not given) as the compound, how does the % cells with GFP-LC3 spots read?
**A.** 11% (inactive)

**Q.** What about the toxicity of the same compound?
**A.** 17.6%

**Q.** Which results are given for `CC(C)NC(=O)NC(=O)CSc1nnc(-c2ccccc2F)n1N`?
**A.** % cells with GFP-LC3 spots: 4.07% (inactive); toxicity: -3.54%

**Q.** For `O=C(NC(Nc1nc2ccc([N+](=O)[O-])cc2s1)(C(F)(F)F)C(F)(F)F)c1ccccc1`, which % cells with GFP-LC3 spots is on record?
**A.** 31.8% (active)

**Q.** What about the toxicity of the same compound?
**A.** 57.9%

**Q.** Which % cells with GFP-LC3 spots does the source give for `COc1ccccc1CNC(=O)Cn1cc2c(n1)CCCC2` here?
**A.** 15.2% (active)

**Q.** And the toxicity?
**A.** 6.76%

**Q.** What does the source list for `N#C/C(=C(/O)Cc1cccc2ccccc12)c1nc2ccccc2s1`?
**A.** % cells with GFP-LC3 spots: 0.484% (inactive); toxicity: -0.84%

**Q.** What does the source list for `Cc1cc(C)c(S(=O)(=O)NCCCN2CCOCC2)cc1Br`?
**A.** % cells with GFP-LC3 spots: 19.8% (active); toxicity: 9.5%

**Q.** With `COc1ccc(OC)c(NC(=O)Cn2c(=O)oc3ccccc32)c1` as the compound, how does the % cells with GFP-LC3 spots read?
**A.** 18.4% (active)

**Q.** And the toxicity?
**A.** 3.57%

**Q.** What does the source list for `COc1cccc(NC(=S)N(CCc2c(C)[nH]c3ccccc23)Cc2ccco2)c1`?
**A.** % cells with GFP-LC3 spots: 9.78% (inactive); toxicity: 16.6%

**Q.** Which results are given for `O=C(CCn1c(SCC(=O)c2ccccc2)nc2ccccc2c1=O)NCc1ccc(F)cc1`?
**A.** % cells with GFP-LC3 spots: 5.36% (inactive); toxicity: 4.33%

**Q.** What does the source list for `Cc1cc(C(=O)N/N=C/c2cc([N+](=O)[O-])cc(C)c2O)n[nH]1`?
**A.** % cells with GFP-LC3 spots: 6.01% (inactive); toxicity: 8.83%

**Q.** For `CC/C(=N/Nc1ccccc1)c1cnnc(SC)n1`, which % cells with GFP-LC3 spots is on record?
**A.** 1.72% (inactive)

**Q.** And the toxicity?
**A.** -12.6%

**Q.** What does the source list for `COc1ccc(CCn2nnnc2C(c2ccccc2)N2CCN(C)CC2)cc1OC` (stereo not given)?
**A.** % cells with GFP-LC3 spots: 22.3% (inactive); toxicity: -9.31%

**Q.** Which % cells with GFP-LC3 spots does the source give for `O=C(NC1CCCCC1)C1CCCN(S(=O)(=O)c2ccc(Br)s2)C1` (stereo not given) here?
**A.** 0.705% (inactive)

**Q.** And the toxicity?
**A.** 2.95%

**Q.** With `CCN1C(=O)/C(=c2\s/c(=C3\Sc4ccccc4N3C)c(=O)n2C)N(C)C1=S` as the compound, how does the % cells with GFP-LC3 spots read?
**A.** 1.17% (inactive)

**Q.** What about the toxicity of the same compound?
**A.** 19.3%

**Q.** Which % cells with GFP-LC3 spots does the source give for `CC(C)(C)NC(=O)CN(C(=O)c1ccc(Cl)nc1)c1cccc2ccccc12` here?
**A.** 0.133% (inactive)

**Q.** And the toxicity?
**A.** -8.05%

**Q.** Which results are given for `CC(C)[C@H](NC(=O)c1ccc(F)cc1)C(=O)OCC(=O)NC(=O)c1cccn1C`?
**A.** % cells with GFP-LC3 spots: 10.6% (inactive); toxicity: -0.516%

**Q.** Which results are given for `Cc1ccccc1CN1C[C@@H]2C[C@@H](c3cn(C)nc3-c3ccccc3)N3CCC[C@@]23C1=O`?
**A.** % cells with GFP-LC3 spots: 0.136% (inactive); toxicity: -5.59%

**Q.** With `CCOC(=O)N1CCN(S(=O)(=O)c2ccc(C(=O)Nc3ccc(F)cc3F)cc2)CC1` as the compound, how does the % cells with GFP-LC3 spots read?
**A.** 13.1% (active)

**Q.** What about the toxicity of the same compound?
**A.** 35.6%

**Q.** With `CC(C)C(=O)Nc1c(O)c2ccccc2[nH]c1=O` as the compound, how does the % cells with GFP-LC3 spots read?
**A.** 0.457% (inactive)

**Q.** What about the toxicity of the same compound?
**A.** 5.73%

**Q.** For `CC(Sc1nc2ccccc2c(=O)n1Cc1ccco1)C(=O)c1ccccc1` (stereo not given), which % cells with GFP-LC3 spots is on record?
**A.** 11.8% (inactive)

**Q.** And the toxicity?
**A.** -5.88%

**Q.** For `O=c1cc(-c2ccccc2)[nH]c2cc(F)ccc12`, which % cells with GFP-LC3 spots is on record?
**A.** 3.89% (inactive)

**Q.** And the toxicity?
**A.** -7.91%

**Q.** Which results are given for `COc1ccc(OC)c(NC(=O)CN2CCN(C(=O)c3ccco3)CC2)c1`?
**A.** % cells with GFP-LC3 spots: 0.967% (inactive); toxicity: 2.86%

**Q.** For `CC(Nc1nc(N2CCN(CCO)CC2)nc2ccccc12)c1ccccc1` (stereo not given), which % cells with GFP-LC3 spots is on record?
**A.** 30.9% (inactive)

**Q.** And the toxicity?
**A.** 23.9%

**Q.** Which results are given for `COc1ccc(NC(=O)C(Br)C(C)C)cc1` (stereo not given)?
**A.** % cells with GFP-LC3 spots: 14.9% (inactive); toxicity: 8.32%
